# Source: PubChem BioAssay AID485346 (Sanford-Burnham Center for Chemical Genomics, 2010)
# Out of some 330,000 compounds screened, about 10,000 (3%) were called active.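 Rule for the calls: active = inhibition of at least 50% at 8 µM in the primary screen; inactive = the rest.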 For the sample, actives were picked, then their nearest neighbours and some compounds at random.
# Target: Protein Mdm4 (Homo sapiens) + E3 ubiquitin-protein ligase Mdm2 (Homo sapiens) (UniProt O15151+Q00987)
# Assay: inhibitors of human Mdm2-MdmX association, primary screen, cell-based, luminescence, split luciferase, SaOS-2, uHTS (AID 485346)
# Conditions: SaOS-2 split-luciferase Mdm2/MdmX complementation, at 8 µM, hits give high values
# Sequence of Protein Mdm4 (Homo sapiens) + E3 ubiquitin-protein ligase Mdm2 (Homo sapiens) (O15151 whole entry, looked up): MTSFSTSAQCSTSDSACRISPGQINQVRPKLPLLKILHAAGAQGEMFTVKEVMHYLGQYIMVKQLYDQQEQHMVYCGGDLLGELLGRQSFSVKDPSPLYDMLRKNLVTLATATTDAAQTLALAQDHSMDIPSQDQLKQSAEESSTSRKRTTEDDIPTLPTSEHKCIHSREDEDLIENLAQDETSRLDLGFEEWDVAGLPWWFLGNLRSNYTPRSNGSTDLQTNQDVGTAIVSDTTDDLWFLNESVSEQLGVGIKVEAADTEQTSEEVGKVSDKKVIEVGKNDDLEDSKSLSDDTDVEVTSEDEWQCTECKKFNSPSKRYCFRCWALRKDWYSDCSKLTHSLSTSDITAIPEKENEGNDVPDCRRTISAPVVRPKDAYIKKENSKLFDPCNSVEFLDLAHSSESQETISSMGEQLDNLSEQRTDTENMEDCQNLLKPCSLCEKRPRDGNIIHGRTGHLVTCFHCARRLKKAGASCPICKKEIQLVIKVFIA
# Sequence of Protein Mdm4 (Homo sapiens) + E3 ubiquitin-protein ligase Mdm2 (Homo sapiens) (Q00987 whole entry, looked up): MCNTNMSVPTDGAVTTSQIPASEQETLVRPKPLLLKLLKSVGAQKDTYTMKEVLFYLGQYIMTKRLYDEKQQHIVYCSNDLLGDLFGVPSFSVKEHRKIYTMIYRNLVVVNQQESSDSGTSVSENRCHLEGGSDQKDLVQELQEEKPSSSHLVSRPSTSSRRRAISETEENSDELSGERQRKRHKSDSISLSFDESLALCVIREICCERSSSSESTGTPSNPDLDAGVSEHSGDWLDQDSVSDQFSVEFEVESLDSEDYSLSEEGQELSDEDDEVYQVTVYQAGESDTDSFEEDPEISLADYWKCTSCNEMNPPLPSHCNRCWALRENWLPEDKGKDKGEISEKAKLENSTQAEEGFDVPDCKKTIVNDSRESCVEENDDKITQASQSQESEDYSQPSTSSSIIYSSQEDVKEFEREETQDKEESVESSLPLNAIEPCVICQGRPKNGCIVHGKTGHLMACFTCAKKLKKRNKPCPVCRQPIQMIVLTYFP
row,Structure (SMILES),inhibition
1,COc1ccccc1NC(=O)c1c(Br)cnn1C,-30.1% (inactive)
2,COc1ccccc1CC(=O)Nc1ccc([N+](=O)[O-])cc1OC,19.7% (inactive)
3,COC(=O)c1ccc(NC(=O)c2cc(Cl)ccc2OC)cc1,92.4% (active)
4,CCOC(=O)c1c(-c2ccc(-c3ccccc3)cc2)csc1NC(=O)CCC(=O)O,9.19% (inactive)
5,COc1cc(C(=O)OCC(=O)NC23CC4CC(CC(C4)C2)C3)cc(OC)c1OC,11.3% (inactive)
6,O=S(=O)(c1ccccc1)N1CCC(c2ccccc2)CC1,-19.7% (inactive)
7,CC(C)(C)[C@H]1C=C(C(=O)NCc2ccccc2)O[C@@H](OCc2ccc(CO)cc2)C1,29.5% (inactive)
8,CCOC(=O)c1ccccc1NC(=O)CSc1nc2ccccc2c(=O)[nH]1,10.1% (inactive)
9,CC#CC[N+](C)(C)CCCCCC,-0.896% (inactive)
10,COc1cc(NC(=O)c2[nH]cnc2C(N)=O)cc(C(=O)Nc2cccc(C(F)(F)F)c2)c1,97.2% (active)
11,COc1ccc(-c2cc(C(=O)NCCCN3CCCC3=O)c3ccccc3n2)cc1OC,8.93% (inactive)
12,Brc1ccc(C2CC(c3ccccc3)=Nc3ccccc3N2)cc1 (stereo unspecified),-130% (inactive)
13,C=CCn1c(C23CC4CC(CC(C4)C2)C3)n[nH]c1=S,9.22% (inactive)
14,COc1ccc(C)cc1-n1nnnc1SCc1nc2ccccc2c(=O)[nH]1,18.2% (inactive)
15,CN(C)CCNC(=O)/C(=C/c1cccc([N+](=O)[O-])c1)NC(=O)c1ccccc1,-8% (inactive)
16,Cc1cc(C)n2nc(C(=O)OC(C)C(=O)c3cc(C)c(C)cc3C)nc2n1 (stereo unspecified),1.62% (inactive)
17,COc1ccc(Nc2oc(-c3ccccc3Cl)nc2C#N)cc1,59.3% (active)
18,O=C(CN1CCCCC1)NC(=O)Nc1ccccc1F,12.7% (inactive)
19,CC(=O)NCC(=O)NC1CCCc2c1cnn2-c1ccccc1F (stereo unspecified),-11.2% (inactive)
20,COC(=O)Cc1[nH]n(-c2nc3ccccc3s2)c(=O)c1C(C)=Nc1ccc(OC)cc1,77.3% (active)
21,C/C(=N\N(C)C)c1ccc(OCCOc2ccc([N+](=O)[O-])cc2)cc1,-8.83% (inactive)
22,O=C(CCN1C(=O)/C(=C/c2cccs2)SC1=S)NNC(=O)c1cccc(O)c1,-31.2% (inactive)
23,Cc1cc2oc(=O)cc(CN3CCN(Cc4ccccc4)CC3)c2cc1C,-23.1% (inactive)
24,CCN(C(=O)CN1C(=O)/C(=C/c2ccc(F)cc2)SC1=S)C1CCS(=O)(=O)C1 (stereo unspecified),-3.51% (inactive)
25,O=C(/C=C/c1ccc([N+](=O)[O-])o1)NNC(=O)c1ccc(F)cc1,40% (inactive)
26,Cc1ccc2c(cnn2C(=O)CCC(=O)NC2CCCC2)c1,7.95% (inactive)
